From PubChem BioAssay (NCI) come the findings set out here.

The panel holds about 83,000 compounds, 20% with a hit somewhere; the sample as a whole holds those more often.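 A percent growth of 40 corresponds to 60% growth inhibition; 0 means no net growth; -100 means all cells died. Active threshold: below 10.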 Unmarked numbers belong to inactive results. Active and inactive are the calls of the source.

Among the test systems are K-562 leukemia; MALME-3M melanoma; MDA-MB-231 breast; RXF 393 renal; SF-268 CNS; SF-295 CNS; SF-539 CNS; UACC-257 melanoma; M14 melanoma; HCT-15 colon.
Common to all, as to assay: NCI-60 one-dose screen, 48 h (100 = growth as untreated, 0 = no growth, -100 = all killed)
Holding throughout (settings): 10 µM

With `N=C(N)c1ccc(-c2ccc(-c3cccs3)s2)s1`, the growth with K-562 leukemia was -68% (active); in the experiment with MALME-3M melanoma it was -73.9% (active); in the experiment on MDA-MB-231 breast it was -74.3% (active); in the experiment with RXF 393 renal, -91.7% (active); in the experiment on SF-268 CNS, -29.3% (active); with SF-295 CNS it was -79.5% (active). Besides, the growth in the experiment on SF-539 CNS was 25.9%; with UACC-257 melanoma it was -68.5% (active); in the experiment with M14 melanoma it was -79.5% (active); with HCT-15 colon, -68.4% (active).
Regarding `COc1ccc2c(c1)O/C(=C\c1ccc([N+](=O)[O-])o1)C2=O`, the growth with K-562 leukemia is 2.05% (active); in the experiment on MALME-3M melanoma it was -37.1% (active); in the experiment with MDA-MB-231 breast it was 8.07% (active); in the experiment on RXF 393 renal, -74% (active); in the experiment with SF-268 CNS, -5.87% (active); in the experiment with SF-295 CNS it was 9.85% (active). Further, the growth is -43.2% (active) with SF-539 CNS, -13.1% (active) with UACC-257 melanoma, -15.5% (active) in the experiment on M14 melanoma and 2.39% (active) in the experiment with HCT-15 colon.
In the case of `COc1ccc(-c2nn(-c3cccc(NC(=O)c4cc(C(F)(F)F)cc(C(F)(F)F)c4)c3)cc2-c2ccncc2)cc1Cl`, the growth in the experiment on K-562 leukemia was 31.3%; in the experiment on MALME-3M melanoma, 42.5%; in the experiment with MDA-MB-231 breast, 74%; in the experiment on RXF 393 renal, 62.8%; in the experiment with SF-268 CNS, 72.6%; in the experiment on SF-295 CNS, 53.9%. Besides, the growth in the experiment on SF-539 CNS was 67.4%; in the experiment on UACC-257 melanoma, 62%; in the experiment on M14 melanoma, 64%; with HCT-15 colon it was 73.7%.
`N#CC1=C(Nc2ccccc2Cl)SC(c2ccccc2O)NC1=O` (stereo not given): the growth in the experiment on K-562 leukemia is 102%; with MALME-3M melanoma it was 116%; with MDA-MB-231 breast, 113%; in the experiment with RXF 393 renal it was 121%; with SF-268 CNS, 112%; with SF-295 CNS, 113%. The growth with SF-539 CNS is 99.6%; in the experiment with UACC-257 melanoma, 37.1%; with M14 melanoma, 109%; in the experiment with HCT-15 colon, 119%.
Take `COc1ccc(-c2nc(-c3nc4ccc(Cl)cc4[nH]3)c3ccccn23)cc1`: the growth with K-562 leukemia is 55.8%; in the experiment on MALME-3M melanoma it was -10.8% (active); in the experiment on MDA-MB-231 breast, 11.8%; in the experiment with RXF 393 renal, -54.8% (active); with SF-268 CNS it was -8.4% (active); in the experiment with SF-295 CNS, 6.74% (active). Also, the growth in the experiment on SF-539 CNS was -13.7% (active); with UACC-257 melanoma it was 49.4%; in the experiment with M14 melanoma, 62.3%; in the experiment on HCT-15 colon, 62.8%.
Regarding `CN(CCc1ccccn1)c1ccccc1`, the growth in the experiment on K-562 leukemia was 95.2%; with MALME-3M melanoma it was 168%; in the experiment with MDA-MB-231 breast it was 105%; in the experiment on RXF 393 renal it was 120%; with SF-268 CNS, 124%; in the experiment on SF-295 CNS, 116%. In addition, the growth with SF-539 CNS was 94.1%; with UACC-257 melanoma it was 99.7%; with M14 melanoma, 100%; in the experiment with HCT-15 colon, 89.8%.
Regarding `Nc1ncnc2[nH]c(=O)[nH]c12`, the growth with K-562 leukemia is 46.5%; in the experiment with MALME-3M melanoma it was 104%; with MDA-MB-231 breast it was 91.4%; in the experiment with RXF 393 renal, 22.1%; with SF-268 CNS, 89%; in the experiment with SF-295 CNS, 85.1%. For the same compound, the growth in the experiment on SF-539 CNS is 87%; with UACC-257 melanoma, 103%; in the experiment on M14 melanoma, 94.6%; with HCT-15 colon, 96.3%.
For the compound `C=C(Cl)[C@@](Cl)(CBr)CC[C@@H](Br)C(C)(C)Cl`, the growth with K-562 leukemia is 8.41% (active); with MALME-3M melanoma, 102%; in the experiment with MDA-MB-231 breast, -78.2% (active); in the experiment on RXF 393 renal, -5.37% (active); in the experiment with SF-268 CNS it was 1.89% (active); in the experiment with SF-295 CNS, -48.4% (active). Moreover, the growth with SF-539 CNS was -81.9% (active); with UACC-257 melanoma, -66.7% (active); in the experiment on M14 melanoma it was 89.1%; in the experiment with HCT-15 colon, -63.8% (active).
On to `O=C1/C(=C\c2ccc(Cl)cc2)CN(C(=O)c2ccccc2)C/C1=C\c1ccc(Cl)cc1`, for which the growth with K-562 leukemia is 4.94% (active); in the experiment with MALME-3M melanoma, 64.8%; in the experiment on MDA-MB-231 breast, 25%; in the experiment with RXF 393 renal it was -22.5% (active); in the experiment with SF-268 CNS, 26.9%; in the experiment with SF-295 CNS, 1.64% (active). For the same compound, the growth in the experiment on SF-539 CNS was 61.4%; with UACC-257 melanoma it was 67.5%; in the experiment on M14 melanoma it was 2.03% (active); with HCT-15 colon it was 10.4%.
As for `COc1ccc(-c2nn(-c3cccc(NC(=O)Nc4ccc(Cl)c(C(F)(F)F)c4)c3)cc2-c2ccncc2)cc1Cl`, the growth with K-562 leukemia is 15.4%; with MALME-3M melanoma, -8.87% (active); in the experiment on MDA-MB-231 breast, 0.455% (active); in the experiment with RXF 393 renal it was 19.3%; with SF-268 CNS it was 31%; with SF-295 CNS it was -2.09% (active). Moreover, the growth with SF-539 CNS is -7.12% (active); in the experiment on UACC-257 melanoma, -7.89% (active); with M14 melanoma, 6.17% (active); in the experiment with HCT-15 colon it was 16.3%.
In the case of `Cc1nc2ccccc2c(N)c1-c1cc(C)c2c(C)nc3ccccc3c2n1`, the growth in the experiment with K-562 leukemia is -36.1% (active); in the experiment with MALME-3M melanoma, 95.3%; in the experiment with MDA-MB-231 breast, -80.2% (active); in the experiment on RXF 393 renal it was -80.3% (active); in the experiment with SF-268 CNS it was -67.5% (active); in the experiment on SF-295 CNS, 85.2%. The growth with SF-539 CNS is -71.9% (active); with UACC-257 melanoma, 105%; in the experiment on M14 melanoma, 39.3%; in the experiment on HCT-15 colon, -90% (active).
`Nc1cc2c(cc1Cl)-c1ccc([N+](=O)[O-])cc1/C2=N\O`: the growth is 30.5% in the experiment on K-562 leukemia; 90.7% in the experiment with MALME-3M melanoma; 105% in the experiment on MDA-MB-231 breast; 104% in the experiment with RXF 393 renal; 79.1% with SF-268 CNS; 74.8% in the experiment with SF-295 CNS. The growth with SF-539 CNS is 75.9%; in the experiment on UACC-257 melanoma, 103%; in the experiment on M14 melanoma it was 78.2%; in the experiment on HCT-15 colon, 62.9%.
As to `O=C1/C(=C/c2ccc([N+](=O)[O-])o2)Oc2ccccc21`, the growth was 1.24% (active) in the experiment with K-562 leukemia; -40.6% (active) in the experiment with MALME-3M melanoma; -17.3% (active) in the experiment with MDA-MB-231 breast; -74.9% (active) with RXF 393 renal; -10.8% (active) with SF-268 CNS; 79.2% with SF-295 CNS. For the same compound, the growth with SF-539 CNS is -40.7% (active); with UACC-257 melanoma, -8.85% (active); in the experiment with M14 melanoma, 13.8%; in the experiment on HCT-15 colon, 1.63% (active).
For `Nc1nc(Nc2ccccc2)n[nH]1`, the growth with K-562 leukemia was 98.6%; with MALME-3M melanoma, 98.5%; in the experiment on MDA-MB-231 breast, 105%; with RXF 393 renal, 104%; in the experiment with SF-268 CNS, 112%; with SF-295 CNS it was 98.1%. The growth is 94.2% in the experiment with SF-539 CNS, -7.13% (active) with UACC-257 melanoma, 96.5% with M14 melanoma and 93.8% with HCT-15 colon.
